# Data: PubChem BioAssay (NCI)
# The panel holds about 83,000 compounds, 20% with a hit somewhere; the sample as a whole holds those more often.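 A percent growth of 40 corresponds to 60% growth inhibition; 0 means no net growth; -100 means all cells died. Active threshold: below 10.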 Values without a mark were called inactive. Calls of active or inactive are those of the source.
# Assays:
# Assay in all cases: NCI-60 one-dose screen, 48 h (100 = growth as untreated, 0 = no growth, -100 = all killed)
# Conditions in all cases: 10 µM unless noted
# SK-MEL-2 melanoma = test system: SK-MEL-2 melanoma
# EKVX NSCLC = test system: EKVX NSCLC
# SN12C renal = test system: SN12C renal
# UO-31 renal = test system: UO-31 renal
# TK-10 renal = test system: TK-10 renal
# ACHN renal = test system: ACHN renal
# CAKI-1 renal = test system: CAKI-1 renal
# A498 renal = test system: A498 renal
# CCRF-CEM leukemia = test system: CCRF-CEM leukemia
# MOLT-4 leukemia = test system: MOLT-4 leukemia
Compound,growth (SK-MEL-2 melanoma),growth (EKVX NSCLC),growth (SN12C renal),growth (UO-31 renal),growth (TK-10 renal),growth (ACHN renal),growth (CAKI-1 renal),growth (A498 renal),growth (CCRF-CEM leukemia),growth (MOLT-4 leukemia)
CCOC(=O)c1ccccc1NC1=C(Cl)C(=O)c2nc(C)ccc2C1=O,112%,95.1%,88.2%,91.9%,147%,101%,98.6%,87.4%,–,–
C#CCn1cc(/C=N/Nc2nc(-c3ccc(Br)cc3)cs2)c2ccccc21,104%,63.9%,95.1%,81.4%,162%,98%,106%,94.7%,101%,–
Clc1cccc(/C=N/Nc2nc(N/N=C/c3cccc(Cl)c3)nc(N3CCOCC3)n2)c1,-1.89% (active),72.2%,59.9%,26.8%,100%,25.8%,37.6%,4.3% (active),24.8%,–
CNC(=O)c1cc(-c2ccc(NC(=S)Nc3cccc(C(F)(F)F)c3)cc2)nc2cccnc12,103%,98.1%,97.3%,81.8%,102%,94.8%,91.3%,88.8%,88%,–
COc1ccc(/C=N/N=C(/c2ccccc2)c2ccc3nc(-c4ccc(Cl)cc4)[nH]c3c2)cc1,89.1%,91.9%,85.4%,78.7%,81.9%,87.5%,72.4%,59.8%,–,–
CN1CCN(Cc2ccc(NC(=O)c3cncc(C#Cc4cnc5ccc(OCC6COC6)nn45)c3)cc2C(F)(F)F)CC1,-78.4% (active),-71.6% (active),-30.6% (active),-92.3% (active),-82.2% (active),-96.5% (active),-92.8% (active),-93.7% (active),-8.07% (active),–
C#C[C@]1(O)CC[C@H]2[C@@H]3CC=C4c5sc(N(C)c6ccccc6)nc5CC[C@]4(C)[C@H]3CC[C@@]21C,85.8%,103%,91.2%,106%,137%,92.1%,92.3%,88.4%,44.3%,–
CC(C)(C)OC(=O)NCc1ccc(CNc2c([N+](=O)[O-])cnc3ccccc23)cc1,29.7%,44.2%,75.9%,50.3%,80.4%,61.1%,67.1%,36.2%,59.8%,–
Cc1ccccc1Nc1nc(SC(C)C)nc(-c2ccccc2)c1C#N,130%,73.2%,12.1%,-40.2% (active),61.1%,13.4%,38.4%,53.5%,80.9%,–
N/C(=N\C(N)=N\c1nc2ccccc2s1)c1ccc(Cl)cc1,96.8%,59.8%,61.1%,73.1%,132%,62.1%,65.1%,74.7%,57.9%,–
Brc1ccc2[nH]cc(-c3nn4cc(-c5nccs5)nc4s3)c2c1,81.4%,64.9%,71.1%,-48.1% (active),98.3%,3.16% (active),-36.8% (active),47.5%,17.1%,–
CC(=C(c1ccc(OCCN(C)C)cc1)c1ccc(OCCN(C)C)cc1)c1ccc(Cl)cc1,-59.4% (active),-12.9% (active),-33.3% (active),-64.8% (active),-72.4% (active),-80.4% (active),-81.5% (active),-76.1% (active),-45.2% (active),–
N#Cc1nc(-c2ccccc2)oc1N1CCC(C2(C(F)(F)F)N=N2)CC1,97.8%,92.1%,119%,82%,116%,102%,84.8%,85.4%,102%,–
Cc1ccc([C@H]2c3[nH]c4ccccc4c3C[C@H]3C(=O)N(CCCCCCC(=O)NO)CC(=O)N23)s1,84.9%,69.4%,85.1%,71.9%,64.2%,85.5%,60.3%,76%,22%,12.5%
CCN(CC)c1ccc(/C=N/NC(=O)c2ccc(S(N)(=O)=O)cc2)c(O)c1,47.2%,15.9%,28.3%,7.5% (active),37.4%,14.8%,22.1%,24%,9.4% (active),–
Cc1ccc(N2CCN(C3=C(Cl)C(=O)c4ncccc4C3=O)CC2)cc1,94.4%,97%,27.8%,32%,133%,1.41% (active),44.3%,111%,5.41% (active),13.9%
C/C(=N\NC(=O)Nc1ccccc1)c1nnn(-c2ccc([N+](=O)[O-])cc2)c1C,104%,103%,110%,72.4%,99.7%,104%,94.4%,105%,105%,–
Cc1ccc2c(n1)C(=O)C(Cl)=C(Nc1ccc(C(C)C)cc1)C2=O,71.2%,-0.749% (active),46.4%,-65.3% (active),145%,-77.2% (active),77.3%,133%,3.85% (active),–
O=c1c2cc(-c3ccc(F)cc3F)ccc2n(Nc2ccccc2)c(=O)n1-c1cccc(C(F)(F)F)c1,-11.2% (active),6.49% (active),3.98% (active),4.59% (active),11.3%,2.25% (active),-10.6% (active),-18.1% (active),15.5%,6.73% (active)
COc1ccc([C@@H]2C(=O)N(c3cc(OC)c(OC)c(OC)c3)[C@H]2c2ccc(OC)c(O)c2)cc1,21.3%,48.4%,27.3%,25.4%,113%,28.3%,21%,-28.5% (active),21.5%,–
CC1(C)CC[C@]2(C(=O)NCCCCCCN(CCCN)CCCN)CC[C@]3(C)C(=CC[C@@H]4[C@@]5(C)CC[C@H](O)C(C)(C)[C@@H]5CC[C@]43C)[C@@H]2C1,113%,91.8%,96.4%,85.7%,106%,105%,75.2%,117%,105%,–
CC1=Cc2ccccc2OC12C=Cc1ccccc1O2 (configuration not stated),115%,82.2%,102%,69%,180%,88.4%,78.5%,117%,105%,–
CCc1cc(O)ccc1Nc1cc(-c2ccc(-n3cccn3)cc2)[nH]n1,87.3%,63%,73.5%,50.9%,98.6%,43.9%,44.8%,92.9%,60.4%,–
C#C[C@]1(O)CC[C@H]2[C@@H]3CC=C4c5sc(Nc6cc(Cl)ccc6OC)nc5CC[C@]4(C)[C@H]3CC[C@@]21C,1.15% (active),22.3%,53.7%,16.1%,48.4%,32.1%,-4.8% (active),-2.08% (active),8.93% (active),–
Cc1[nH]c(C(=O)Nc2ccc(S(=O)(=O)N3CCCCC3)cc2OCCOCCOCCOCCOCCOCCOCCOCCOCCOc2cc(S(=O)(=O)N3CCCCC3)ccc2NC(=O)c2[nH]c(C)c3c2CCCCC3=O)c2c1C(=O)CCCC2,-11.7% (active),44%,23.1%,40.5%,8.54% (active),67.5%,15.9%,-42.9% (active),–,–
CC(=O)Nc1nc(C)c(-c2csc(Nc3ccccc3)n2)s1,18.8%,-0.417% (active),24.4%,10.9%,31.4%,17.2%,28.6%,16%,27.1%,–
C#C[C@]1(O)CC[C@H]2[C@@H]3CC=C4c5sc(Nc6ncccc6C)nc5CC[C@]4(C)[C@H]3CC[C@@]21C,-11.1% (active),-10.6% (active),40.9%,-39.8% (active),40.9%,18.1%,-36.3% (active),-5.84% (active),7.66% (active),–
CCCCc1nc2c(N)nc3ccccc3c2n1Cc1ccc(OC)cc1,71.6%,58.5%,71.5%,40.2%,68.3%,76.9%,52.2%,35.7%,60.2%,–
